From PubChem BioAssay
Hits are enriched below; roughly 2.2% of the tested compounds scored in any of these assays.
EWS-Fli block: EWS/Fli transcriptional activity inhibition; A673 NR0B1-luciferase reporter, viability-normalised; inhibition, % at 12.6 µM; 350,000 tested, 0.67% active; AID 651661;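 active means mean inhibition of at least 50% after viability correction, with every replicate also passing that limit; inconclusive means mean reaches 50% but only one of two replicates passes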;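 further: firefly luciferase signal divided by Alamar Blue viability fluorescence both relative to DMSO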
PGC1a acetyl inh: lowers PGC1a acetylation signal in U2OS cells; AlphaScreen anti-acetyl-lysine; with virally co-expressed GCN5 acetyltransferase; inhibition, % at 15.6 µM; 350,000 tested, 0.17% active; AID 651687;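 active means every replicate shows inhibition of at least 40%; inconclusive means mean inhibition at least 40% but some replicate below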;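 further: 0% = neutral control wells and 100% = positive control wells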
PAX8 reporter: lowers PAX8-driven luciferase in RMG-I cells | RMG-I TPO-luciferase reporter, SteadyGlo, 24 h | 360,000 tested, 1.2% active | AID 652154 | inhibition, % at 12.6 µM;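 active means mean replicate inhibition at least 60% with every replicate also reaching 60%; inconclusive means only one of the two criteria is met; inactive means mean below 60% and not all replicates reaching 60%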;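 further: luciferase light reporting Pax8 driven TPO promoter activity; plate controls were median of neutral control wells for no effect and mitoxantrone controls for full effect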
EBV LMP1 NFkB: inhibitors of Epstein-Barr LMP1-induced NF-kappaB reporter. LMP1-induced NF-kappaB luciferase reporter cells, luminescence. inhibition, % at 12.5 µM. 350,000 tested, 0.69% active; in the data active means inhibition above about 41%; inconclusive means no clear call, values can overlap the other calls;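 further: 0% = neutral control wells and 100% = reference inhibitor control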
MITF TRPM1 inh: inhibitors of MITF-driven TRPM1 promoter in melanoma cells; inhibition, % at 12.5 µM; 330,000 tested, 0.83% active; SK-MEL-5 TRPM1 promoter luciferase, 24 h;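 active means mean inhibition across replicates of 60% or more, whatever share of single replicates reaches that level; inconclusive means some that reach 60%, reason not given; inactive means mean inhibition across replicates below 60%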
LGR2 inh: inhibitors of bursicon-induced Drosophila LGR2 receptor cAMP signaling. HEK293 LGR2, CRE-luciferase, bursicon-stimulated, 4 h. inhibition, % at 9.99 µM. 380,000 tested, 0.35% active;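 active means drop in luminescence signal, shown as inhibition above about 50% in the replicate tests, limit read from the data, passing the limit was not always enough; inconclusive means probably only some replicates passing the limit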;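 further: agonist challenge used bursicon conditioned medium at about half maximal strength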
The depositor's hits bear a star.

How did O=C(C[C@H]1C=C[C@@H](NC(=O)c2cccnc2)[C@H](CO)O1)NCc1ccncn1 do in these assays?
PGC1a acetyl inh: -3; PAX8 reporter: -2; LGR2 inh: 4

What do the screens show for `O=C1CCCC2=C1C(c1ccco1)Nc1ccc(C(=O)c3ccccc3)cc1N2` (configuration not stated)?
PGC1a acetyl inh: 8; EBV LMP1 NFkB: -7; MITF TRPM1 inh: 9

What do the screens show for `C[C@H](CO)N1C[C@H](C)[C@@H](CN(C)C(=O)NC2CCCCC2)Oc2c(NS(=O)(=O)c3cn(C)cn3)cccc2C1=O`?
EWS-Fli block: 0; PGC1a acetyl inh: 11; PAX8 reporter: -14; EBV LMP1 NFkB: 50*; MITF TRPM1 inh: 0; LGR2 inh: 13

Results for COc1ccc(CCNC(=O)CSC(=O)c2ccccc2)cc1OC ?
EWS-Fli block: -6; PAX8 reporter: 12; EBV LMP1 NFkB: 43*; MITF TRPM1 inh: -4; LGR2 inh: -3

What do the screens show for `COc1cccc(NC(=O)C[C@H]2CC[C@@H]3[C@@H](COc4ccc(NC(=O)c5ccccc5F)cc4C(=O)N3C)O2)c1`?
EWS-Fli block: 15; PGC1a acetyl inh: -16; PAX8 reporter: 32; LGR2 inh: 3

How did Cc1ccc(-c2nc(NC(=O)c3nn(C)cc3[N+](=O)[O-])sc2C)cc1C do in these assays?
EWS-Fli block: 36; PGC1a acetyl inh: 91*; EBV LMP1 NFkB: -28; MITF TRPM1 inh: 79*; LGR2 inh: 38

What do the screens show for `COC(=O)c1ccccc1NC(=S)N(Cc1ccc2c(c1)OCO2)Cc1cc2ccc(OC)cc2[nH]c1=O`?
EWS-Fli block: 88*; PGC1a acetyl inh: -16; PAX8 reporter: -21; EBV LMP1 NFkB: -4; MITF TRPM1 inh: -3; LGR2 inh: -1

What do the screens show for `C[C@H](CO)N1C[C@H](C)[C@@H](CN(C)Cc2ccc(C(F)(F)F)cc2)Oc2ccc(NS(=O)(=O)c3ccc(F)cc3)cc2C1=O`?
EWS-Fli block: 8; PGC1a acetyl inh: 103*; PAX8 reporter: 20; LGR2 inh: 1

What do the screens show for `CCC(=O)N1[C@@H](CO)[C@@H]2c3ccccc3N(C(=O)c3cccc(OC)c3)C[C@@H]21`?
EWS-Fli block: 0; PGC1a acetyl inh: 4; PAX8 reporter: -1; LGR2 inh: 13

What do the screens show for `CCCCn1c(=N)n(CC(=O)c2ccc(Br)s2)c2ccccc21`?
EWS-Fli block: 63*; PGC1a acetyl inh: 16; PAX8 reporter: 72*; EBV LMP1 NFkB: -70; MITF TRPM1 inh: 90*; LGR2 inh: 36

What do the screens show for `C=C1C(=O)[C@]23C[C@H]1CC[C@H]2[C@]1(C)[C@@H](O)CC[C@@](C)(C(=O)O)[C@H]1C[C@@H]3O`?
EWS-Fli block: 11; PGC1a acetyl inh: -14; PAX8 reporter: inconclusive; LGR2 inh: -27

Results for CCn1c(SCC(=O)NCc2ccco2)nnc1-c1c[nH]c2ccccc12 ?
PGC1a acetyl inh: -9; EBV LMP1 NFkB: 10; MITF TRPM1 inh: -7; LGR2 inh: -9

What do the screens show for `CO[C@@H]1CN(C)C(=O)c2cc(NS(C)(=O)=O)ccc2OC[C@H](C)N(CC2CCCCC2)C[C@H]1C`?
EWS-Fli block: 16; PGC1a acetyl inh: -3; LGR2 inh: 1

Results for CO[C@H]1CN(C)C(=O)c2ccc(NC(=O)CC(F)(F)F)cc2OC[C@H](C)N(C(=O)c2ccccc2F)C[C@H]1C ?
PGC1a acetyl inh: 8; PAX8 reporter: -17; LGR2 inh: 12

How did O=C(Nc1ccc(N2CCN(C(=O)c3ccccc3)CC2)c(Cl)c1)c1ccc(Br)o1 do in these assays?
EWS-Fli block: -8; PGC1a acetyl inh: 0; EBV LMP1 NFkB: 8; MITF TRPM1 inh: 10; LGR2 inh: 89*

Results for Cc1nc2c(=O)n(C)c(=O)n(C)c2nc1Cl ?
EWS-Fli block: 59*; PAX8 reporter: 111*; EBV LMP1 NFkB: -32; MITF TRPM1 inh: 43; LGR2 inh: -23

What do the screens show for `C[C@@H]1CCCCO[C@H](CN(C)C(=O)CCC(F)(F)F)[C@@H](C)CN([C@@H](C)CO)C(=O)c2cc(NC(=O)Nc3ccccc3)ccc2O1`?
EWS-Fli block: 9; PGC1a acetyl inh: 0; PAX8 reporter: -8; LGR2 inh: -11

What do the screens show for `O=c1ccn(Cc2ccccc2)cc1`?
EWS-Fli block: -1; PGC1a acetyl inh: 12; PAX8 reporter: 14; EBV LMP1 NFkB: 4; MITF TRPM1 inh: -10; LGR2 inh: -1

What do the screens show for `Cc1cc(C)c(C(=O)/C=C/c2cccc3ccccc23)c(=O)[nH]1`?
EWS-Fli block: 21; PAX8 reporter: 99*; EBV LMP1 NFkB: 58*; MITF TRPM1 inh: 87*; LGR2 inh: 67*

What do the screens show for `Cc1ccc(S(=O)(=O)N(C)C[C@H]2Oc3c(NC(=O)Nc4ccc(F)cc4)cccc3C(=O)N([C@@H](C)CO)C[C@H]2C)cc1`?
EWS-Fli block: 30; PGC1a acetyl inh: 3; PAX8 reporter: 78*; LGR2 inh: -24

What do the screens show for `CCN=C1NN=C(c2cc(C)n(Cc3ccco3)c2C)CS1`?
EWS-Fli block: 64*; EBV LMP1 NFkB: 70*; MITF TRPM1 inh: 80*

Results for CC(=O)N1CCN(C(=O)c2[nH]c(C(F)(F)F)nc2-c2ccccc2)CC1 ?
EWS-Fli block: 8; PGC1a acetyl inh: -3; PAX8 reporter: 0

Results for C[C@@H](NC(=O)Cn1cnc2c(OCc3ccccc3)ncnc21)c1cccc2ccccc12 ?
EWS-Fli block: -6; PGC1a acetyl inh: -3; PAX8 reporter: 3; EBV LMP1 NFkB: 0; MITF TRPM1 inh: -8; LGR2 inh: -14

What do the screens show for `CCOc1cc(/C=C/C(=O)O)ccc1OCCOc1ccccc1`?
EWS-Fli block: 5; PAX8 reporter: -17; EBV LMP1 NFkB: -20; MITF TRPM1 inh: 2; LGR2 inh: -1

What do the screens show for `O=C(NCc1ccccc1)C1Cc2c(-c3ccc4c(c3)OCO4)ccnc2O1` (configuration not stated)?
EWS-Fli block: 60*; PGC1a acetyl inh: -133; PAX8 reporter: 68*; LGR2 inh: -19

How did N/C(=N\OCc1ccc([N+](=O)[O-])cc1)c1ccccn1 do in these assays?
EBV LMP1 NFkB: 73*; MITF TRPM1 inh: 73*

Results for C/C=C/c1ccc([C@H]2[C@@H](CO)N(C(=O)c3cnccn3)C23CN(C(=O)C2CCC2)C3)cc1 ?
EWS-Fli block: 8; PGC1a acetyl inh: 0; PAX8 reporter: -5; LGR2 inh: 17

Results for CNC[C@H]1Oc2ccc(NC(=O)Nc3ccc(F)cc3)cc2CC(=O)N([C@H](C)CO)C[C@@H]1C ?
EWS-Fli block: -6; PGC1a acetyl inh: -1; PAX8 reporter: -6; LGR2 inh: 8
